Experimental data as given in PubChem BioAssay.

Target: Homeobox protein Hox-A13 (Mus musculus) (UniProt Q62424)
Assay: inhibitors of HoxA13-DNA binding, primary screen, biochemical, fluorescence polarization, labeled oligonucleotide (AID 1185)
Settings: 15 min, higher = more signal, called active from +8 up or from −8 down

Chain of Homeobox protein Hox-A13 (Mus musculus) (Q62424 whole entry, looked up): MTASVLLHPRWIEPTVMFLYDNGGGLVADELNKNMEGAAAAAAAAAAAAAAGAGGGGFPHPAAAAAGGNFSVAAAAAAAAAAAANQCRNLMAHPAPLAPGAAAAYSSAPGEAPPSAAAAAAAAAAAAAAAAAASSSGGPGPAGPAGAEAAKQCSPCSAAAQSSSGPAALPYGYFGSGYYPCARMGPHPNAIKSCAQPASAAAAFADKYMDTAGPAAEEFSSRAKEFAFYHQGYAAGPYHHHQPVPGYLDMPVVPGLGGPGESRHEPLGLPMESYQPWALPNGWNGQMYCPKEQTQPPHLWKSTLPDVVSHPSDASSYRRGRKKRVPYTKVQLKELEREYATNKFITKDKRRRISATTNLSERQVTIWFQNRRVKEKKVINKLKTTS

z-score, inactive:
CCCNC(=O)OC[C@H]1O[C@H](CCON=C[C@@H](OC)[C@H](C)C=CCC(=O)OC)C=C[C@@H]1Oc1ccc(OC)cc1 -5.88, O=C1[C@H]2[C@H]3[C@H](O)[C@H](O)CC(=NO[C@@H]4O[C@H](CO)[C@@H](O)[C@H](O)[C@H]4O)[C@@H]3CC[C@H]2C(=O)N1c1ccc(F)cc1F 0.036, CCc1cc2c(nc1CC)CCN(CCC(C)=NOC[C@@H](O)COCc1ccco1)C2 -6.02, c1ccc(C2NCCc3c2[nH]c2ccccc32)cc1 (stereo not drawn) -0.654, COC(=O)CC=C[C@H](C)[C@@H](OCc1ccccc1Br)C(C)C -0.388, COC(=O)[C@H](C)NC(=O)CCC1CC(OC(=O)NCCc2ccc(F)cc2)CC2(CCCC(COC(=O)NCC(c3ccccc3)c3ccccc3)O2)O1 (stereo partly drawn) -4.47, CCOC(=O)NN=C1C[C@@H](O)[C@@H](O)[C@@H]2[C@@H]3C(=O)N(C[C@@H]4CCCO4)C(=O)[C@@H]3CC[C@@H]12 0.513, CO[C@@H]1COC(=O)CC=C[C@@H](C)[C@@H]2C=C[C@H](O)[C@@H](COC(=O)[C@H](C)NC(=O)CC=C[C@H]1C)O2 -3.61, CC(C)[C@@H](OCc1ccccc1)[C@H](C)C=NO[C@H](C)c1cn([C@H](CO)Cc2ccccc2)nn1 -4.42, CC(C)=CCCC(C)=CCON=C1[C@H]2CCn3c(=O)n(Cc4cc5c(cc4Cl)OCO5)c(=O)n3[C@H]2[C@H](O)[C@@H]2O[C@H]12 -1.16, O=C1[C@H]2[C@H]3[C@H](O)[C@H](O)CC(=NO[C@@H]4O[C@H](CO)[C@@H](O)[C@H](O)[C@H]4O)[C@H]3CC[C@H]2C(=O)N1C1CCCCC1 -4.7, O=C1[C@H]2[C@H]3[C@H](O)[C@H](O)CC(=NOC[C@@H](O)COCc4ccco4)[C@H]3CC[C@H]2C(=O)N1c1cccc(Oc2ccccc2)c1 0.338, COC(=O)CC=C[C@H](C)[C@H](CO)NS(=O)(=O)c1ccc(C)cc1 -1.56, CCN1C(=O)[C@H]2[C@H]3[C@H](O)[C@H](O)CC(=NOCc4ccccc4)[C@H]3CC[C@H]2C1=O -1.15, CC(=O)C[C@H](O)[C@@H](NC(=O)OC(C)(C)C)C(C)C 0.787, C[C@H]1CC[C@@H](C(=O)O)N[C@@H]1c1ccc(C#CCN(C)C)cc1 -1.16, CC(C)=NOCc1ccc(-c2cc(-c3ccccc3)no2)cc1 0.736, COC(=O)CC1OC1[C@H](C)[C@@H](OC)C(C)C (stereo partly drawn) -4.65, C#CCCCON=C1C[C@@H](O)[C@@H](O)[C@@H]2[C@@H]3C(=O)N([C@@H](C)c4ccccc4)C(=O)[C@@H]3CC[C@H]12 -2.2, CC(=O)OC[C@H]1O[C@H](CCON=C[C@@H](C)[C@H](OCc2ccccc2)C(C)C)C=C[C@@H]1OC(C)=O -4.91, CCOC(=O)[C@H](CC(C)C)NC(=O)CCC1CC(OC(=O)NCCc2ccc(F)cc2)CC2(CCCC(COC(=O)NCc3ccccc3)O2)O1 (stereo partly drawn) -7.01, CO[C@@H]1COC(=O)CCC[C@@H](C)[C@H](OC)COC(=O)[C@H](Cc2ccccc2)NC(=O)CC=C[C@H]1C -3.5, CC(C)[C@H](NC(=O)OC(C)(C)C)[C@@H](O)CC(=O)OC(C)(C)C -0.799, COc1ccc(COC(=O)NN=C2C[C@@H](O)[C@@H](O)[C@@H]3[C@@H]4C(=O)N(Cc5ccc6c(c5)OCO6)C(=O)[C@@H]4CC[C@@H]23)cc1 0.284, C=CC[C@@H]1C=C[C@H](ON=C2c3cc(OC)ccc3O[C@H](c3cccc(OC)c3)[C@H]2O)[C@@H](CO)O1 -5.69, CC(C)(C)N1C(=O)[C@H]2[C@H]3[C@H](O)[C@H](O)CC(=NO[C@@H]4O[C@H](CO)[C@@H](O)[C@H](O)[C@H]4O)[C@@H]3CC[C@H]2C1=O 0.0059, CC(C)CON=C1C[C@@H](O)[C@@H](O)[C@@H]2[C@@H]3C(=O)N(Cc4ccccc4)C(=O)[C@@H]3CC[C@@H]12 -0.596, O=C(NN=C1C[C@@H](O)[C@@H](O)[C@@H]2[C@@H]3C(=O)N(c4cccc(Oc5ccccc5)c4)C(=O)[C@@H]3CC[C@@H]12)OCc1ccccc1 -4.96
